Among the test systems are RPMI-8226 leukemia; OVCAR-8 ovarian; OVCAR-5 ovarian; OVCAR-4 ovarian; SK-OV-3 ovarian; IGROV1 ovarian; OVCAR-3 ovarian; HS 578T breast; NCI/ADR-RES ovarian; T-47D breast; BT-549 breast; MDA-MB-435 melanoma; SW-620 colon; MCF7 breast; HCT-116 colon; HCC-2998 colon; KM12 colon.
Common to all, as to experiment: NCI-60 one-dose screen, 48 h (100 = growth as untreated, 0 = no growth, -100 = all killed)
What all share (conditions): 10 µM

Nine molecules from PubChem BioAssay (NCI) can be followed below.

SMILES strings stand for the structures. Compounds without any hit were thinned out: in the full panel of roughly 83,000, 20% have a hit.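 Method: cells in 96-well plates; compound added at one concentration; 48 h incubation; percent growth measured; values under 10 scored active.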 A number with no mark means an inactive call. Activity calls are given as the source filed them.

With `N=c1c2c(-c3ccccc3)c(-c3ccccc3)n(Cc3ccccc3)c2ncn1CCCO`, the growth in the assay with RPMI-8226 leukemia was 18.7%; with OVCAR-8 ovarian it was 32.5%; in the assay on OVCAR-5 ovarian, 55.6%; with OVCAR-4 ovarian, 35.7%; in the assay with SK-OV-3 ovarian, 70.7%; with IGROV1 ovarian, 8.33% (active). Moreover, the growth is 8.78% (active) in the assay with OVCAR-3 ovarian; 46% in the assay on HS 578T breast; 42.9% with NCI/ADR-RES ovarian; 65.9% in the assay with T-47D breast; 88.5% in the assay with BT-549 breast; 34.2% in the assay on MDA-MB-435 melanoma. In addition, the growth in the assay on SW-620 colon was 21.6%; in the assay with MCF7 breast, 2.77% (active); in the assay with HCT-116 colon, 13.3%; with HCC-2998 colon, 64.3%; in the assay on KM12 colon, 29.9%.

In the case of `Cc1cc(Nc2ccc(Cl)cc2)nc(NCCCNc2ccnc3cc(Cl)ccc23)n1`, the growth with RPMI-8226 leukemia is -59.8% (active); in the assay on OVCAR-8 ovarian, -53.5% (active); in the assay on OVCAR-5 ovarian, -5.16% (active); in the assay on OVCAR-4 ovarian, -3.7% (active); in the assay with SK-OV-3 ovarian it was -78.7% (active); in the assay with IGROV1 ovarian, 6.54% (active). Also, the growth in the assay on OVCAR-3 ovarian is -80.1% (active); with HS 578T breast, -53.4% (active); with NCI/ADR-RES ovarian it was 2.15% (active); with T-47D breast, -90.2% (active); in the assay on BT-549 breast it was -86.7% (active); in the assay on MDA-MB-435 melanoma it was -88.6% (active). The growth was -67.4% (active) in the assay with SW-620 colon; -100% (active) with MCF7 breast; -97.4% (active) in the assay with HCT-116 colon; -88.9% (active) in the assay with HCC-2998 colon; -33.4% (active) in the assay with KM12 colon.

Take `O=C1/C(=C/c2ccc([N+](=O)[O-])o2)Oc2ccccc21`: the growth was -0.688% (active) in the assay with RPMI-8226 leukemia; 2.87% (active) with OVCAR-8 ovarian; 8.57% (active) in the assay on OVCAR-5 ovarian; -68.6% (active) with OVCAR-4 ovarian; 84% in the assay with SK-OV-3 ovarian; -22.7% (active) in the assay on IGROV1 ovarian. Also, the growth with OVCAR-3 ovarian was -69.7% (active); with HS 578T breast, 57.3%; with NCI/ADR-RES ovarian it was 14.8%; in the assay with T-47D breast, 8.17% (active); with BT-549 breast it was -51.3% (active); in the assay on MDA-MB-435 melanoma, -70.9% (active). Moreover, the growth with SW-620 colon was -77.6% (active); in the assay with MCF7 breast, 7.13% (active); in the assay on HCT-116 colon, -56% (active); in the assay with HCC-2998 colon, -1.7% (active); in the assay on KM12 colon it was 48.3%.

Regarding `Cc1ncc(-c2ccoc2)c(NC2CCCCCC2)n1`, the growth was 105% with RPMI-8226 leukemia; 99.1% in the assay with OVCAR-8 ovarian; 107% in the assay on OVCAR-5 ovarian; 105% in the assay with OVCAR-4 ovarian; 93.8% in the assay on SK-OV-3 ovarian; 96.4% in the assay on IGROV1 ovarian. For the same molecule, the growth with OVCAR-3 ovarian is 101%; with HS 578T breast it was 111%; in the assay on NCI/ADR-RES ovarian, 102%; in the assay with T-47D breast it was 92%; with BT-549 breast, 115%; in the assay with MDA-MB-435 melanoma it was 110%. Also, the growth in the assay on SW-620 colon is 111%; with MCF7 breast, 112%; in the assay on HCT-116 colon, 99.8%; with HCC-2998 colon, 105%; in the assay with KM12 colon, 105%.

Regarding `CCN(CC)CCCC(C)Nc1ccc2ccc(Cl)cc2n1` (stereo not drawn), the growth in the assay with RPMI-8226 leukemia is 97.3%; in the assay on OVCAR-8 ovarian, 94.4%; in the assay on OVCAR-5 ovarian, 102%; with OVCAR-4 ovarian, 116%; in the assay on SK-OV-3 ovarian it was 104%; with IGROV1 ovarian it was 101%. The growth with OVCAR-3 ovarian was 97.8%; in the assay on HS 578T breast, 90.8%; in the assay on NCI/ADR-RES ovarian, 98%; in the assay on T-47D breast, 93.1%; in the assay on BT-549 breast, 96.2%; in the assay on MDA-MB-435 melanoma it was 109%. For the same molecule, the growth in the assay on SW-620 colon is 97.9%; with MCF7 breast, 99.6%; in the assay on HCT-116 colon, 92.2%; in the assay on HCC-2998 colon it was 92.8%; with KM12 colon it was 104%.

Consider `COc1ccc(-c2nc(-c3nc4ccc(OC)cc4[nH]3)cc3c2[nH]c2ccccc23)cc1`, for which the growth in the assay with RPMI-8226 leukemia is -28.2% (active); in the assay on OVCAR-8 ovarian it was 17.5%; with OVCAR-5 ovarian it was 90%; with OVCAR-4 ovarian, 52.8%; in the assay on SK-OV-3 ovarian, 99.2%; in the assay with IGROV1 ovarian it was 21.1%. Besides, the growth in the assay on OVCAR-3 ovarian is 51.9%; in the assay with HS 578T breast, 18.8%; in the assay on NCI/ADR-RES ovarian, 32.9%; in the assay with T-47D breast it was 25.5%; with BT-549 breast, 39.8%; with MDA-MB-435 melanoma, 39.2%. In addition, the growth with SW-620 colon was 40.6%; in the assay with MCF7 breast it was 31.8%; with HCT-116 colon, 21.3%; with HCC-2998 colon it was 57.4%; in the assay on KM12 colon, 20.4%.

Consider `Cc1cc(N(CCCNc2ccnc3cc(Cl)ccc23)Cc2ccc3c(c2)OCO3)nc(N2CCCCC2)n1`, for which the growth is -49.5% (active) with RPMI-8226 leukemia; -11.2% (active) in the assay with OVCAR-8 ovarian; 4.69% (active) with OVCAR-5 ovarian; -9.93% (active) with OVCAR-4 ovarian; 31.3% in the assay with SK-OV-3 ovarian; -51.1% (active) in the assay with IGROV1 ovarian. The growth was -71.8% (active) with OVCAR-3 ovarian; -32.4% (active) in the assay on HS 578T breast; 7.45% (active) with NCI/ADR-RES ovarian; -37.3% (active) in the assay with T-47D breast; -24% (active) in the assay on BT-549 breast; -74.6% (active) in the assay with MDA-MB-435 melanoma. For the same molecule, the growth in the assay on SW-620 colon was -39.4% (active); in the assay on MCF7 breast it was -14.3% (active); in the assay with HCT-116 colon, -43.9% (active); with HCC-2998 colon, -57.6% (active); in the assay with KM12 colon, 10.4%.

For `COc1ccc(-c2nn(-c3cccc(NC(=O)c4ccc(N5CCOCC5)c(C(F)(F)F)c4)c3)cc2-c2ccncc2)cc1Cl`, the growth in the assay with RPMI-8226 leukemia was 14.6%; with OVCAR-8 ovarian it was 55.3%; in the assay on OVCAR-5 ovarian, 73.1%; in the assay with OVCAR-4 ovarian, 92.3%; in the assay on SK-OV-3 ovarian, 83.5%; in the assay on IGROV1 ovarian it was 94.3%. For the same molecule, the growth is 83.3% with OVCAR-3 ovarian; 41.1% in the assay on HS 578T breast; 52.7% with NCI/ADR-RES ovarian; 68.1% in the assay on T-47D breast; 67.9% in the assay on BT-549 breast; 30% in the assay on MDA-MB-435 melanoma. For the same molecule, the growth in the assay with SW-620 colon was 83.3%; with MCF7 breast, 53%; with HCT-116 colon, 55.5%; with HCC-2998 colon, 67.6%; in the assay on KM12 colon, 43.7%.

`O=C(N/N=C/c1ccccc1)C(Oc1ccccc1)c1ccccc1` (stereo not drawn): the growth is 98.1% in the assay with RPMI-8226 leukemia; 100% with OVCAR-8 ovarian; 101% in the assay on OVCAR-5 ovarian; 102% in the assay on OVCAR-4 ovarian; 104% in the assay on SK-OV-3 ovarian; 98.9% in the assay on IGROV1 ovarian. Moreover, the growth in the assay with OVCAR-3 ovarian is 105%; with HS 578T breast it was 98.4%; in the assay on NCI/ADR-RES ovarian, 75.2%; in the assay on T-47D breast, 94.4%; with BT-549 breast, 105%; in the assay with MDA-MB-435 melanoma it was 44%. For the same molecule, the growth in the assay with SW-620 colon was 96.2%; in the assay on MCF7 breast, 97.9%; in the assay with HCT-116 colon, 87.2%; in the assay on HCC-2998 colon it was 97.3%; in the assay on KM12 colon it was 84.5%.
